Only a selection was taken, and hits are over-represented in it overall.
Cruzain Triton = cruzain (T. cruzi) inhibition with detergent | AID 1478 | P25779 | Potency, µM, usual class: inhibitors | 200,000 compounds, 0.43% hits | purified cruzain, Z-FR-AMC fluorescence, 0.01% Triton; also: nearly all actives have a fitted effect of over 40% in size
Target sequence (P25779 123-467 limits assumed): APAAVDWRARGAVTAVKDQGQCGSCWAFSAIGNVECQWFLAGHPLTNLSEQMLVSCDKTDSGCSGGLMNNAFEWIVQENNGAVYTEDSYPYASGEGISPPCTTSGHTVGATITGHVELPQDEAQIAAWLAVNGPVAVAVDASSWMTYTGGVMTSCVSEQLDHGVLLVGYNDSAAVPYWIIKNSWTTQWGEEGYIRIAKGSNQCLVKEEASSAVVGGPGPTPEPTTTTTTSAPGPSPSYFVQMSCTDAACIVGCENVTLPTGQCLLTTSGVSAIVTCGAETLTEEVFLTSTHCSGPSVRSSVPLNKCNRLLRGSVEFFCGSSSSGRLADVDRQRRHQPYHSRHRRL
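Enzyme 1.5 nM, Z-FR-AMC 2 uM, NaOAc 100 mM pH 5.5, DTT 5 mM, Triton X-100 0.01%; 15 min RT compound preincubation; kinetic ex360/em450, 60 s delta.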
Cruzain inh noDet = blocks cruzain activity in detergent-free assay; purified cruzain, Z-FR-AMC fluorescence, no detergent; Potency, µM, actives largely listed as inhibitors; 200,000 compounds, 2.3% hits; AID 1476; also: nearly all actives have a fitted effect of over 40% in size
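Purified cruzain at 1.5 nM, pre-incubated 15 min with compound at room temperature in 100 mM sodium acetate pH 5.5, 5 mM DTT, 0.00005% Triton X-100. Reaction started with 2 uM Z-FR-AMC; AMC fluorescence increase over 60 s gives rate.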
FBPA Giardia inh = inhibitors of Giardia lamblia fructose-1,6-bisphosphate aldolase; 290,000 compounds, 0.71% hits; purified Giardia FBPA; Potency, µM (doses to about 59.6 µM), usual class: inhibitors; also: nearly all actives have a fitted effect of over 55% in size
Target sequence (A8B2U2 whole entry, looked up): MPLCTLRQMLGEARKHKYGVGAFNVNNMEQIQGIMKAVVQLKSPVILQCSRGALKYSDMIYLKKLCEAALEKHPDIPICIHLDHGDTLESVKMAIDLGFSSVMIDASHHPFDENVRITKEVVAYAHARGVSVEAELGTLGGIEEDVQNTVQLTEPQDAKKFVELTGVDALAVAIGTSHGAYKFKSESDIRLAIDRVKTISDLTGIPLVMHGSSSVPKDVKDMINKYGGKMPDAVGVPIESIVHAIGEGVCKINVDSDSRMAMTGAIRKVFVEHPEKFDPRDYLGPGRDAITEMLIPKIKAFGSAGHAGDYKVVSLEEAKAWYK
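Giardia FBPA (40 nM reagent) was preincubated 10 min at RT with compound (up to 57.5 uM final), then substrate plus GAPDH/TPI/NAD/arsenate coupling system with diaphorase/resazurin was added; resorufin fluorescence (525/598 nm) was read after 20 min.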
Numbers stand for hits; – = inactive; ? = inconclusive; · = no result given; ! = not confirmed by another sample; [ ] = dose if it differs, or a comment. Calls follow the shape of the dose curve; as a rule, active = well fitted curve in the direction sought with a large enough effect; inconclusive = small, poorly fitted or top-dose-only effect, or another doubt; inactive = no such curve, though single readings can be large; an effect the other way counts as inactive or inconclusive.

SMILES | Cruzain Triton | Cruzain inh noDet | FBPA Giardia inh
Cc1cc(C)c2nc(NNC(=O)c3ccc(S(=O)(=O)N4CCc5ccccc5C4)cc3)sc2c1 | – | 6.3µM | ?
N#CCc1c(C#N)c(N)nc(N2CCN(c3ccc(F)cc3)CC2)c1C#N | – | 16µM | –
Cc1c(C=O)c(Cl)n(C)c(=O)c1C#N | · | · | 10µM
COc1ccc(C(=O)CSc2nnc(-c3cc(C)on3)o2)cc1 | – | – | –
CCCCC1=CC2=C(OC(C)=O)C(=O)C(C)(OC(=O)c3ccc(Cl)nc3)C(=O)C2=CO1 (stereo not given) | – | – | –
O=C(/C=C\c1ccc2c(c1)OCO2)Nc1c2c(nn1-c1ccc(Cl)cc1)CSC2 | – | 25.1µM | –
O=C(COc1ccccc1O)N1CCN(C(=O)c2ccco2)CC1 | – | – | –
COc1cccc(C2=Nc3cccc4cccc(c34)N2)c1 | – | 16µM | ?
COc1ccc(-n2nc3c(N4CCCC(C(=O)NCCc5ccc(C)cc5)C4)nnc(C)c3c2C)cc1 (stereo not given) | – | – | ·
COc1ccc2[nH]c3c(c2c1)CCN=C3C | – | 13µM | –
Cc1ccc(Nc2nc3ccccc3s2)c(C)c1 | – | – | –
CC(C)N(CC(=O)O)CC(=O)O | – | – | ·
CCOc1ccc(NC(=O)C2CCCN(c3nnc(-n4c(C)ccc4C)s3)C2)cc1 (stereo not given) | – | – | ·
CCOC(=O)c1oc2ccccc2c1NC(=O)COc1ccc(F)cc1 | – | 13µM | –
Cc1cc(C)nc(NC(=NCCc2c[nH]c3ccccc23)NC(=O)Nc2ccccc2)n1 | – | ? | –
O=C1/C(=C/c2c[nH]c3ccccc23)CCC/C1=C\c1c[nH]c2ccccc12 | – | 25.1µM | –
O=C1CN(C(=O)COc2ccc(Cl)cc2Cl)C(c2ccc(F)cc2)c2cc(F)ccc2N1 (stereo not given) | – | – | ·
Cc1ccc(C)c(NC(=O)CSc2c3c(nc4ccc(Cl)cc24)CCCC3)c1 | – | – | ·
COc1ccc(/C=C(\C#N)C(=O)OCC(=O)Nc2c(C)cccc2C)cc1 | – | ? | –
Cc1nc(C)c(-c2csc(Nc3ccc(N)cc3)n2)s1 | · | · | –
Cc1ccsc1/C=C(\C(=O)c1ccc(OC(C)C)cc1)c1nc2ccccc2o1 | – | 32µM | –
CC1(C)CC(=O)C(N=Nc2cccc([N+](=O)[O-])c2)=C(O)C1 | · | · | –
COc1ccccc1CNC(=O)c1ccc(N2Cc3cccc(OC)c3Oc3ncccc32)s1 | – | – | ·
COC(=O)c1c(-c2ccc(Cl)cc2)noc1N1CCN(c2cccc(OC)c2)CC1 | – | – | ·
O=C(/C=C\c1ccc2c(c1)OCO2)NC1CC(=O)N(c2ccc(Cl)cc2)C1 (stereo not given) | – | – | ·
SMILES | Cruzain Triton | Cruzain inh noDet | FBPA Giardia inh
Cc1cccc(N=C2NC(=O)/C(=C\c3cccs3)S2)c1 | – | 31.6µM | –
CC(/C=N\Nc1nnc2c(n1)[nH]c1c(C)cccc12)=C\c1ccco1 | – | 4µM | –
c1ccc(Nc2ccc(Nc3ccccc3)cc2)cc1 | – | – | ·
CCCCOCCOCCSC#N | – | – | ·
Cc1ccc(-n2c(=O)c3cccnc3n2CC(=O)Nc2cccc(C)c2C)cc1 | – | – | ·
O=C(Nc1nnc(S(=O)(=O)N2CCCC2)s1)c1ccc(F)cc1 | – | – | ·
COc1ccccc1C(=O)Nc1ccc2c(C)cc(=O)oc2c1 | · | · | –
Cc1cc(=O)cc(C)n1-c1ccc(Br)cc1 | · | · | –
O=C(CCCn1c(=O)c2ccccc2n(Cc2cccc(F)c2)c1=O)NCc1ccccc1Cl | – | – | ·
CSc1ccccc1NC(=O)CN(C)CC(=O)NCc1ccccc1 | · | · | –
Cc1ccc(CN2CCSc3ccc(C(=O)N4CCN(c5ccc(Cl)cc5)CC4)cc32)cc1 | – | ? | ·
N#C/C(=C/c1ccc(O)cc1)c1nc(-c2ccc(-c3ccccc3)cc2)cs1 | – | – | ·
COc1ccccc1NC(=S)NCC1CCC(CNC(=S)Nc2ccccc2OC)CC1 (stereo not given) | · | · | –
C/C(=N\NC(=S)NCCc1ccccc1)c1ccc(C#N)cc1 | – | 10µM | –
CCCN(C(=O)Nc1cn(CC(C)C)c(=O)c2ccccc12)c1ccc(F)cc1 | – | – | ·
Cc1cc(NC(=O)CSc2nnc(Nc3ccccc3)s2)no1 | – | 16µM | –
O=C(CSc1nc2ccc(NC(=O)CSc3nnnn3-c3ccccc3)cc2s1)Nc1ccccc1 | – | 5µM | –
CN(C)c1ccc(C(=C2C=CC(=[N+](C)C)C=C2)c2ccc(N(C)C)cc2)cc1 | – | 20µM! | 16µM
COc1ccccc1C(=O)NNC(=O)c1ccccc1[N+](=O)[O-] | – | – | –
O=c1c2ccccc2nc(-c2ccccc2)n1-c1ccccc1 | · | · | –
COc1cc2c(cc1NC(=O)CSc1nc3cc(Cl)ccc3s1)oc1ccccc12 | – | 7.9µM | –
O=C1/C(=C/c2cccc(Cl)c2)CSc2sccc21 | · | · | –
N#C/C(=C\C=C\c1ccccc1)c1nc(-c2ccc3c(c2)OCO3)cs1 | – | 25.1µM | –
Cc1cc(NC(=O)CSc2nnc(Nc3ccccc3C)s2)no1 | · | · | –
c1coc(C2=Nc3cccc4cccc(c34)N2)c1 | · | · | –
COc1cc2c(cc1OC)C(COc1ccc(F)cc1)N(C(=O)c1cccc(F)c1)CC2 (stereo not given) | – | – | ·
O=C(NCCCN1CCOCC1)c1sc2cc([N+](=O)[O-])ccc2c1Cl | · | · | 2.5µM
CC(=O)[C@]1(O)Cc2c(O)c3c(c(O)c2[C@@H](O[C@H]2C[C@H](N)[C@H](O)[C@H](C)O2)C1)C(=O)c1c(O)cccc1C3=O | – | – | ?
